# Bioassay records as filed in PubChem.
# Epigenetic reg = Quantitative High-Throughput Screen for Regulators of Epigenetic Control; murine LDR cells, GFP reporter derepression, 30 h; Potency, µM (doses to about 53.9 µM), without a hit: at the highest dose GFP activation, usual class: activators; 0.2% of 280,000 active; AID 1865, 2009; active means well fitted activation curve with a large enough effect; further: potency means the concentration at half of the fitted maximal effect; % of control where 0% means no effect; nearly all actives have a fitted effect of over 60% in size
#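 In this reporter-derepression format, murine cells bearing a silenced integrated CMV-GFP locus incubate with test compound (30 h, 37 C), then are washed and imaged; fluorescent objects of 20–120 um count as induced cells.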
# TRHR ag = qHTS for Small Molecule Agonists and Allosteric Enhancers of Human TRH Receptor: Primary Screen for Agonists. activation, % at 2 µM. AID 493084, 2011. TRHR cells, calcium flux fluo-8, FDSS agonist mode. 0.18% of 360,000 active. Thyrotropin-releasing hormone receptor (Homo sapiens), P34981; further: 0% is about no effect
# Target sequence (P34981 whole entry, looked up): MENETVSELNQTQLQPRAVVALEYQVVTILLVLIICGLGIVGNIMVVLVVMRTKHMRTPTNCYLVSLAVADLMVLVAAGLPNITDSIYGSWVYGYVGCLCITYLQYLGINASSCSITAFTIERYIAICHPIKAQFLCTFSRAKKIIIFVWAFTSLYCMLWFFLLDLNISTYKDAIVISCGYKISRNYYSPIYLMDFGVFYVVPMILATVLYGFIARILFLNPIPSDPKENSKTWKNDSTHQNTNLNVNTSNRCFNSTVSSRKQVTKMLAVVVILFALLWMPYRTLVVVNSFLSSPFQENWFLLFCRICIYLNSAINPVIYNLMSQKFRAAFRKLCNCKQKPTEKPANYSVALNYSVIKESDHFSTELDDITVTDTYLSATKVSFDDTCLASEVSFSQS
#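 TRHR-expressing cells, plated overnight in medium with 10% serum, were loaded with fluo-8 calcium dye at room temperature. After a 10 s baseline, library compound was pin-added and calcium release was recorded kinetically (ex 480/em 530) as agonist response.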
# TRHR enhancer = qHTS for Small Molecule Agonists and Allosteric Enhancers of Human TRH Receptor: Primary Screen for Enhancers | Thyrotropin-releasing hormone receptor (Homo sapiens), P34981 | TRHR cells, fluo-8 calcium fluorescence, EC20 TRH enhancement | enhancement, % at 2 µM | 0.66% of 360,000 active; in the data active means enhancement above about 30%; further: 0% is about no effect
#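 Enhancer read-out: after compound pinning and an initial kinetic agonist-mode read, an EC20 of TRH (10 nM final) was injected and fluo-8 calcium signal (Ex 480/Em 530) followed at 1 s/cycle for 100 cycles in TRHR-expressing cells.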
# D1 PAM = Potentiators of Human D1 Dopamine Receptor: qHTS | HEK293 TREx D1 cells, calcium flux, dopamine EC20 potentiation | 0.036% of 360,000 active | AID 504651, 2011 | potentiation, % at 10 µM; in the data active means potentiation above about 30%; further: 0% is about no effect
# D1 agonist = Allosteric Agonists of the Human D1 Dopamine Receptor: qHTS; D(1A) dopamine receptor (Homo sapiens), P21728; HEK293 T-REx D1 cells, calcium flux, agonist mode; activation, % at 2 µM; 1% of 360,000 active; further: 0% is about no effect
#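 Tetracycline-induced HEK293 TREx D1 cells, force-coupled to calcium signalling, were dye-loaded with a no-wash calcium kit. Compound was pin-added after a 10 s baseline. Fluorescence was read kinetically at 1 cycle/s for 180 s, with calcium rises flagged as agonism.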
# D1 antagonist = Antagonist of Human D 1 Dopamine Receptor: qHTS. D(1A) dopamine receptor (Homo sapiens), P21728. HEK293 TREx D1 cells, calcium flux, dopamine EC80; active compounds read low. 3.2% of 360,000 active. activity change, negative = inhibition, % at 10 µM; in the data active means activity change below about -30%; further: on the % scale 0 is the no-effect control and ±100 the full control effect
#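 Compound effects on dopamine-evoked calcium signalling were measured in tetracycline-induced HEK293 Trex D1 cells. Dopamine at EC80 followed a 180 s compound pre-read, and fluorescence was tracked kinetically for 180 s more.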
# The depositor's hits bear a star; ? = inconclusive; / = not tested or not shown; [ ] = dose if it differs, or a comment. Rows were chosen to be rich in hits. Some 4.6% of all compounds tested hit in one or more screens of this group. Unless noted, no stated cut-off is given here; in the data, active means activation above about 30%; inactive means the rest.
SMILES,Epigenetic reg,TRHR ag,TRHR enhancer,D1 PAM,D1 agonist,D1 antagonist
Cc1cccc(OCC(=O)NNC(=O)c2cc3ccccc3oc2=O)c1,0.0%,-0.4,10.1,-7.0,3.0,-3.6
NS(=O)(=O)c1ccc(NC(=S)Nc2ccn(Cc3cccc4ccccc34)n2)cc1,1.1%,-0.4,-21.8,1.5,0.9,-52.5*
O=c1c2cc3c(cc2n(Cc2ccccc2)c(=O)n1Cc1nc(-c2ccccc2)no1)OCO3,-0.5%,-0.9,10.4,-1.1,1.2,-0.5
Cc1cc(=O)oc2ccc(OCC(=O)N3CCc4ccccc43)cc12,0.0%,-0.5,-7.5,-4.8,0.0,-16.0
O=c1c(S(=O)(=O)c2ccccc2)cn(Cc2ccccc2)c2cc(N3CCOCC3)c(F)cc12,0.0%,2.8,8.8,-0.3,-0.2,4.8
Cn1c(SCC(=O)N2CCOCC2)ncc(C(=O)Nc2ccc(F)cc2)c1=O,?,0.4,5.5,-0.9,2.5,/
O=[N+]([O-])c1ccc(N2CCN(Cc3ccc([N+](=O)[O-])o3)CC2)cc1,/,1.3,-10.7,-10.4,8.3,-33.0*
N#C/C(=C/c1ccc(O)cc1)c1nc(-c2ccc(-c3ccccc3)cc2)cs1,11.2µM*,1.7,43.3*,-1.1,2.0,-12.0
N#Cc1c([N+](=O)[O-])cc([N+](=O)[O-])cc1S(=O)(=O)Cc1ccccc1,/,-2.4,-10.6,-4.5,1.5,-34.5*
CCOC(=O)C1CCN(C(=O)CS(=O)(=O)Cc2nc(-c3ccccc3Cl)oc2C)CC1,/,-0.7,5.0,-9.5,9.0,-40.2*
Cc1ccc(-c2nc(CNC(=O)Nc3ccccc3)c(C)o2)cc1,0.7%,0.6,-1.1,-0.8,3.3,-0.5
O=C(CNC(=S)N(Cc1ccc(F)cc1)C1CCCCC1)NCC1CCCO1 (centres undefined),-2.4%,-0.4,-0.3,2.7,2.8,1.9
Cc1cccc(-c2noc(-c3cccnc3NCc3ccccc3Cl)n2)c1,-3.3%,0.0,2.0,0.5,6.9,-11.6
CCn1nc(C)cc1C(=O)N1CCCC(N2CCN(c3cccc(Cl)c3)CC2)C1 (centres undefined),/,-0.6,-1.3,-10.9,2.7,-53.7*
CCN1CCN(C2=CC3=CC(=C(C#N)C#N)CCC3CC2)CC1 (centres undefined),1.41µM*,235.1*,-21.6,17.7,589.7*,-20.0
Cc1ccc(CN(CC(=O)NC2CCCC2)C(=O)c2csnn2)cc1,/,-0.2,7.7,-4.8,2.3,9.3
C/C(CC(=O)N1CCN(C=O)CC1)=N\NC(=O)c1ccc(Cl)cc1,-5.8%,1.2,-7.1,-4.0,-0.3,4.7
Cc1ccc(C(=O)NCc2ccccc2CN2CCCC2)cc1S(=O)(=O)N1CCOCC1,/,-0.2,0.1,-19.5,0.2,-22.0
COc1ccc(C(=O)OCCCN(C)C)cc1OC,0.0%,0.2,0.8,1.1,3.2,-3.2
CC(C)CC(=O)Nc1nnc(SCC(=O)Nc2nccs2)s1,/,0.3,3.5,-1.0,7.2,-35.1*
COC(=O)c1cc(C)nc2c1c(C)nn2-c1ccccc1,/,-0.6,-5.7,-4.9,1.4,-2.5
CC(=O)c1cc2c(cc1NS(=O)(=O)c1ccc(C)cc1)OCCO2,-1.2%,-0.5,1.9,6.2,1.2,-37.3*
Cc1ccc(-n2nc(C(=O)N(C)c3ccccc3Cl)c3c4ccccc4n(C)c3c2=O)cc1,4.2%,55.8*,8.3,4.0,1.7,12.2
CCOc1ccc(C2CC(c3c(O)c4ccccc4oc3=O)=NN2c2ccccc2)cc1OC (centres undefined),?,23.8,-0.6,-0.1,35.7*,1.1
Cc1nn(-c2ccccc2)c(C)c1/C=C/C(=O)OCC(=O)Nc1ccc(C(N)=O)cc1,/,0.4,3.7,5.0,1.4,-16.1
COc1ccc(N2CCN(C(=O)c3c(Cl)cnn3C)CC2)cc1,/,0.2,-4.8,-5.2,5.9,-57.7*
